Measurements from PubChem BioAssay (Tox21).
Several values for one entry are separate records, joined by “and”; a condition that tells them apart may be missing. Identical values can stand only once. Records with an inconclusive call do not appear. Some structures have more than one record in an assay (separate samples or runs), and their calls can disagree. Activity calls are given as the source filed them. Unless noted, the call rests on the fitted dose curve.

Columns and labels:
[1] = Nuclear factor erythroid 2-related factor 2/antioxidant responsive element (Nrf2/ARE) small molecule agonists: qHTS cell viability counter screen in human keratinocytes (AID 1919968; active means well fitted curve in the direction sought with a large enough effect in the repeat runs; an effect the other way counts as inactive or inconclusive; further: nearly all actives have a fitted effect of over 55% in size; further: potency means the concentration at half of the fitted maximal effect)
Outline: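 KeratinoSens HaCaT cells, 1,500/well, preincubated 5 h, then exposed to compounds in DMSO for 23 h at 37 C/5% CO2. Viability read as CellTiter-Fluor fluorescence after 1 h, in the same wells as the ARE-luciferase read.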

[2] = Nuclear factor erythroid 2-related factor 2/antioxidant responsive element (Nrf2/ARE) small molecule agonists: luciferase reporter gene qHTS assay in human keratinocytes (AID 1919969); further: nearly all actives have a fitted effect of over 35% in size; further: potency means the concentration at half of the fitted maximal effect
[3] = target: Gonadotropin-releasing hormone receptor (Homo sapiens) (UniProt P30968); assay: Human gonadotropin-releasing hormone receptor (GnRHR) small molecule agonists, calcium flux assay in GnRHR-HEK293 cells (AID 1920063); further: nearly all actives have a fitted effect of over 35% in size
Outline: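 HEK293 cells stably expressing human GnRHR were dye-loaded for 1 h at 37 C. Compound was added in agonist mode and fluorescence (Ex/Em 480/540) recorded kinetically for 3 min. Fifteen concentrations, triplicates.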

[4] = target: KiSS-1 receptor (Homo sapiens) (UniProt Q969F8); assay: Human kisspeptin (KISS1R) small molecule agonists, calcium flux assay in KISS1R-HEK293 cells (AID 1920064; active means well fitted curve in the direction sought with a large enough effect in the repeat runs; an effect the other way counts as inactive or inconclusive)
Outline: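 HEK293 cells stably expressing human KISS1R were loaded with calcium dye for 1 h at 37 C, then given compound; fluorescence (Ex/Em 480/540) was read kinetically for 3 min. Fifteen concentrations, triplicate.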

[5] = G protein-coupled receptor (GPCR) small molecule agonists, calcium flux assay: HEK293 wild type cell line counter screen (AID 1920065)
Outline: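 Wild-type HEK293 cells plated 18 h, loaded with calcium dye 1 h at 37 C, then compounds added in agonist mode (ATP as positive control). Kinetic fluorescence Ex/Em 480/540 recorded 3 min at 1 sec intervals; 15 concentrations, triplicate.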

[6] = p53 small molecule agonists, cell-based qHTS assay with human liver microsomes: qHTS cell viability counter screen (AID 1963579); further: nearly all actives have a fitted effect of over 45% in size; further: potency means the concentration at half of the fitted maximal effect
Outline: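 After the 460/530 nm beta-lactamase read, CellTiter-Glo was added to the same wells and luminescence measured after 30 min at room temperature, giving viability of p53RE-bla cells treated 16 h with compounds plus microsomes and NADPH.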

[7] = p53 small molecule agonists, cell-based qHTS assay with rat liver microsomes: qHTS cell viability counter screen (AID 1963580); further: nearly all actives have a fitted effect of over 45% in size
Outline: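 p53RE-bla HCT-116 cells were exposed 16 h at 37 C to compounds with rat liver microsomes (0.5 mg/mL) and NADPH (0.5 mg/mL). Viability was measured in the same wells as ATP content by CellTiter-Glo luminescence.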

[8] = p53 small molecule agonists, cell-based qHTS assay: qHTS cell viability counter screen (AID 1963581); further: nearly all actives have a fitted effect of over 45% in size
Outline: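 p53RE-bla HCT-116 cells, compounds added 5 h after plating and incubated 16 h at 37 C. Cytotoxicity measured in the same wells as intracellular ATP by CellTiter-Glo luminescence after 30 min at room temperature.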

[9] = p53 small molecule agonists, cell-based qHTS assay (AID 1963582; active means well fitted activation curve with a large enough effect in the signal ratio in the repeat runs, not every such curve was filed as active; the % refers to the signal ratio)
Outline: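 p53RE-bla reporter cells, compounds added in DMSO after 5 h plating, incubated 16 h at 37 C. Beta-lactamase read via 2 h room-temperature LiveBLAzer B/G FRET substrate, fluorescence intensity.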

[10] = target: 5-hydroxytryptamine receptor 2A (Homo sapiens) (UniProt P28223); assay: 5-hydroxytryptamine receptor 2A (HTR2A) small molecule antagonists, cell-based qHTS assay (AID 1963586); further: nearly all actives have a fitted effect of over 45% in size
Outline: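 Antagonist-mode intracellular calcium assay: DOI (4 nM) added after 5 min compound pre-incubation at room temperature to dye-loaded HTR2A-CHO cells. Fluorescence followed for 3 min, sampled every second.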

[11] = target: 5-hydroxytryptamine receptor 2A (Homo sapiens) (UniProt P28223); assay: 5-hydroxytryptamine receptor 2A (HTR2A) small molecule agonists, cell-based qHTS assay (AID 1963587); further: nearly all actives have a fitted effect of over 30% in size
Outline: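 CHO cells stably expressing human HTR2A, plated 18 h, loaded with calcium dye 1 h at 37 C. Agonist mode: compounds added and intracellular calcium fluorescence recorded kinetically for 2 min at 1 sec intervals.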

[12] = target: Muscarinic acetylcholine receptor M1 (Homo sapiens) (UniProt P11229); assay: Cholinergic receptor muscarinic 1 (CHRM1) small molecule antagonists, cell-based qHTS assay (AID 1963588); further: nearly all actives have a fitted effect of over 40% in size
Outline: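 CHRM1-CHO calcium-flux assay, antagonist mode. Cells were seeded 18 h, dye-loaded 1 h at 37 C and given compound for 5 min at RT, then acetylcholine was added at 50nM. FDSS fluorescence was read 3 min; 15 concentrations, three runs.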

[13] = target: Muscarinic acetylcholine receptor M1 (Homo sapiens) (UniProt P11229); assay: Cholinergic receptor muscarinic 1 (CHRM1) small molecule agonists, cell-based qHTS assay (AID 1963589); further: nearly all actives have a fitted effect of over 35% in size
Outline: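 CHO cells stably expressing human CHRM1 were loaded with calcium dye for 1 h at 37 C, then compound was added in agonist mode. Intracellular calcium fluorescence was followed kinetically at 1 s intervals. Fifteen concentrations were tested in three independent runs.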

[14] = target: Beta-2 adrenergic receptor (Homo sapiens) (UniProt P07550); assay: Adrenergic beta2 receptor (ADRB2) small molecule antagonists, cell-based qHTS assay (AID 1963592); further: series mostly up to about 92 µM; nearly all actives have a fitted effect of over 50% in size
Outline: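 Cells (CHO, stable ADRB2 overexpression) incubated 18-20hr at 37C; compounds added from DMSO; agonist mix (1nM isoproterenol, 100uM IBMX, 25uM Ro-20-1724) added; 0.5hr RT; d2-cAMP and anti-cAMP-cryptate added; 1hr RT; 665/615 nm read.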

[15] = target: Beta-2 adrenergic receptor (Homo sapiens) (UniProt P07550); assay: Adrenergic beta2 receptor (ADRB2) small molecule agonists, cell-based qHTS assay (AID 1963593);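 further: CHO cells stably overexpressing human ADRB2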
Outline: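 CHO cells stably over-expressing ADRB2 were plated overnight at 37C, then dosed with compounds plus a stimulation mix containing 100uM IBMX and 25uM Ro-20-1724 for 0.5hr at room temperature. cAMP was measured by HTRF competition, 1hr.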

[16] = target: D(2) dopamine receptor (Homo sapiens) (UniProt P14416); assay: Dopamine D2 receptor (DRD2) small molecule agonists, cell-based qHTS assay (AID 1963594); further: nearly all actives have a fitted effect of over 35% in size
Outline: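 HEK293 cells stably expressing human DRD2, pre-treated with PDE inhibitor Ro20-1724 (0.1 mM final) and compound 10 min at room temperature, then stimulated with NKH477 (200nM […]) for 30 min. cAMP read by HTRF (665/620 nm).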

[17] = target: D(2) dopamine receptor (Homo sapiens) (UniProt P14416); assay: Dopamine D2 receptor (DRD2) small molecule antagonists, cell-based qHTS assay (AID 1963595; active means well fitted inhibition curve with a large enough effect in the signal ratio in the repeat runs, with a control signal flat; the % refers to the signal ratio)
Outline: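 Human DRD2 antagonist qHTS measuring cAMP by HTRF. The cells are exposed to compound for 10 min, then to NKH477 (200 nM) and quinpirole (12 nM) for 30 min at RT, with Ro20-1724 (0.1 mM) present throughout.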

[18] = p53 small molecule agonists, cell-based qHTS assay with human liver microsomes (AID 1963577);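 further: p53 response element beta-lactamase reporter cells with liver microsomes plus NADPH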
Outline: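 Steps: plate p53RE-bla cells, incubate 5 h at 37 C; add compound in DMSO; add microsomes (0.5 mg/mL final) and NADPH (0.5 mg/mL final); incubate 16 h at 37 C; add LiveBLAzer, 2 h RT; read fluorescence.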

[19] = cAMP Responsive Elements (CRE) small molecule agonists, cell-based qHTS assay (AID 1963590)
Outline: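 CRE-bla HEK 293T cells, 2,000/well in DMEM with 10% dialyzed FBS and 25 mM HEPES, pre-incubated 18 h at 37 C, then exposed to compound 3 h at 37 C. Beta-lactamase reporter read with LiveBLAzer B/G FRET substrate after 2 h at room temperature.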

[20] = cAMP Responsive Elements (CRE) small molecule antagonists, cell-based qHTS assay (AID 1963591; active means well fitted inhibition curve with a large enough effect in the signal ratio in the repeat runs, not every such curve was filed as active; the % refers to the signal ratio)
Outline: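 CRE-bla HEK293T cells plated 18 h, then given compound plus NKH477 at 0.25 uM final for 3 h at 37C. Beta-lactamase reporter read with LiveBLAzer B/G FRET substrate after 2 h at room temperature.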

Measured: Potency

Muscarinic acetylcholine receptor M1 (Homo sapiens), sequence (P11229 whole entry, looked up): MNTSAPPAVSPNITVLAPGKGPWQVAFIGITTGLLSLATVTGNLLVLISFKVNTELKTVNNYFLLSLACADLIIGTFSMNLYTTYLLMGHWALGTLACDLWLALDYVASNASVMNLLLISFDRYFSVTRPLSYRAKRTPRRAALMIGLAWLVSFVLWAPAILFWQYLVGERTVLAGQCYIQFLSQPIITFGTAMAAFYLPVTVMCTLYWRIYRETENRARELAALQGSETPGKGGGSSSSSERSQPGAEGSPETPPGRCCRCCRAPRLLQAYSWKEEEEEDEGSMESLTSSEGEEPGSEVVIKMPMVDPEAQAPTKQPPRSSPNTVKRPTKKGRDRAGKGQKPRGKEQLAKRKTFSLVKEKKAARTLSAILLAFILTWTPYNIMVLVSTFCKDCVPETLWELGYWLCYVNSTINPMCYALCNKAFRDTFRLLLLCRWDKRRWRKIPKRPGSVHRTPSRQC
D(2) dopamine receptor (Homo sapiens), sequence (P14416 whole entry, looked up): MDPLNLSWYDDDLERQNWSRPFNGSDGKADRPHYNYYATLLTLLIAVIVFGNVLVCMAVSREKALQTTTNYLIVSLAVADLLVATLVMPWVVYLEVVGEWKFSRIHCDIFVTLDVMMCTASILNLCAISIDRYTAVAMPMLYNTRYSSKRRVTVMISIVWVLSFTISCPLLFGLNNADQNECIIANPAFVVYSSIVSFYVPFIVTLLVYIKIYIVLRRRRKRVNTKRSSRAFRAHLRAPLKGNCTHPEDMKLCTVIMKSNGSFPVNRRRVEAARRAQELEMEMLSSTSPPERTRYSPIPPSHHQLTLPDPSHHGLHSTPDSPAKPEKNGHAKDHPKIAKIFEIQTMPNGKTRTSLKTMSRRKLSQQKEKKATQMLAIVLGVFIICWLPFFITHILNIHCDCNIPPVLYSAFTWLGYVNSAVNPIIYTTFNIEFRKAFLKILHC
5-hydroxytryptamine receptor 2A (Homo sapiens), sequence (P28223 whole entry, looked up): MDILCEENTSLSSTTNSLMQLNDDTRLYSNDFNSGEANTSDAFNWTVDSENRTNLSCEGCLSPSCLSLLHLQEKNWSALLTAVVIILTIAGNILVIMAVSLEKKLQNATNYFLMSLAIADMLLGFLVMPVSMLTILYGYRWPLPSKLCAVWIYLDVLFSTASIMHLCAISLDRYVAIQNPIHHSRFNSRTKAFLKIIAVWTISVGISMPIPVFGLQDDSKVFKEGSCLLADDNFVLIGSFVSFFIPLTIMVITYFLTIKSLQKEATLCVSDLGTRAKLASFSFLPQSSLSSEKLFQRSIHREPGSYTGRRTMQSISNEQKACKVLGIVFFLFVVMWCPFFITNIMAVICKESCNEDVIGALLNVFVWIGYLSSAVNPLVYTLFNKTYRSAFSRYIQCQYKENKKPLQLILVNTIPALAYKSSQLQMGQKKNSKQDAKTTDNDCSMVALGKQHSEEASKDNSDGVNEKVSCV
Gonadotropin-releasing hormone receptor (Homo sapiens), sequence (P30968 whole entry, looked up): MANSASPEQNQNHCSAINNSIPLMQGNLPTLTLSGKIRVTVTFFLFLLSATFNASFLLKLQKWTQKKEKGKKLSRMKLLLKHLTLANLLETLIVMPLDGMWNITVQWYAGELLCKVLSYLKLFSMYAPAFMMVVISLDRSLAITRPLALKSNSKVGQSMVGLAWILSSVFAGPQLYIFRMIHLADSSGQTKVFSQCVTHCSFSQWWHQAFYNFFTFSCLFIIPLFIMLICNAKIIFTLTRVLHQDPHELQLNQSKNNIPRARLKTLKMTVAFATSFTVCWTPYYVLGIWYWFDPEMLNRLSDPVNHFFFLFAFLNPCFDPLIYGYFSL
KiSS-1 receptor (Homo sapiens), sequence (Q969F8 whole entry, looked up): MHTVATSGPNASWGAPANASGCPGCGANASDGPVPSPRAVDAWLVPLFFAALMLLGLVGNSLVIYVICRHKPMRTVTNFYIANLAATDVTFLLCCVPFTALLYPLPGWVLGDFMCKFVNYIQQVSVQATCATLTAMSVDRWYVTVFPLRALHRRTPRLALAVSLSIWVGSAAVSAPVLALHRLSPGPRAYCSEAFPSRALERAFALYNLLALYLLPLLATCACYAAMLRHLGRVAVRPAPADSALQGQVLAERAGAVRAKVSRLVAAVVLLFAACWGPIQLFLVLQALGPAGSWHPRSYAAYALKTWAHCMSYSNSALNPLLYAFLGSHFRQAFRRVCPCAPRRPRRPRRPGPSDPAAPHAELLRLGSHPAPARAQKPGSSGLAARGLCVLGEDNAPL
Beta-2 adrenergic receptor (Homo sapiens), sequence (P07550 whole entry, looked up): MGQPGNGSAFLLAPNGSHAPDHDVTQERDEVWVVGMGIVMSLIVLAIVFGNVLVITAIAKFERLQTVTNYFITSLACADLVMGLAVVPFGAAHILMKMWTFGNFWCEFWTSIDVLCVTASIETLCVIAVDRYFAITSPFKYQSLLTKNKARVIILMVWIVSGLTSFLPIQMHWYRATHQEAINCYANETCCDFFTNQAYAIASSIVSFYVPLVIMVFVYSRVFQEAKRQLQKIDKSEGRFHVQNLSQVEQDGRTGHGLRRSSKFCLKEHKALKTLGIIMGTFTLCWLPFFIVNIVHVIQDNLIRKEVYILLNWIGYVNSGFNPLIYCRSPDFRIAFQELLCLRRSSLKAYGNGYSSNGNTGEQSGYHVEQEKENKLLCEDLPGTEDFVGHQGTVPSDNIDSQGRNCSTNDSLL

Cc1ccc(C(=O)c2cc(O)c(O)c([N+](=O)[O-])c2)cc1
active: [1] 30.6 µM
45.8 µM (active) and inactive: [6]
not listed: [18] | [19] | [20]
inactive: all other assays above

O=S(=O)(O)c1ccc2cc(O)c(S(=O)(=O)O)cc2c1
not listed: [6] | [11]
inactive: all other assays above

O=C(O[C@@H]1Cc2c(O)cc(O)cc2O[C@@H]1c1cc(O)c(O)c(O)c1)c1cc(O)c(O)c(O)c1
not listed: [12] | [15] | [18]
inactive: all other assays above

CCOCOCC
not listed: [12] | [18]
inactive: all other assays above

Oc1ccc(C(c2ccc(O)cc2)C(Cl)(Cl)Cl)cc1
active: [1] 60.9 µM and 54.5 µM | [2] 27.3 µM
inactive: [3] | [4] | [5] | [6] | [7] | [8] | [10] | [13] | [20] | [17]

Cc1cc(O)c(Cl)cc1C
not listed: [15] | [18]
inactive: all other assays above

CC/C=C\C#N
not listed: [12] | [18]
inactive: all other assays above
